# Screens deposited in PubChem by several laboratories.
# Compounds with a hit are over-represented: about 4.6% of the library has one in this group of screens.
# ABHD5 PLIN5 PPI: ABHD5-PLIN5 protein interaction inhibition; Split G. princeps luciferase complementation, luminescence, 4 h; inhibition, % at 4 µM; 360,000 compounds, 0.78% hits; AID 602281;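 active = inhibition above the mean inhibition across every tested compound plus 3 SD, cut at about 22% in these data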;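 also: 0% = DMSO only wells and the 100% control is not disclosed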
# Mdm2 MdmX PPI: disrupts the human Mdm2-MdmX interaction; 330,000 compounds, 3% hits; SaOS-2 split-luciferase Mdm2/MdmX complementation, luminescence; AID 485346; inhibition, % at 8 µM;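 active = inhibition of at least 50% at 8 µM in the primary screen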
# CF NFkB inh: blocks PAF-induced NF-kB reporter in cystic fibrosis cells; AID 588850; KKLEB NF-kB-GFP reporter, GFP fluorescence overnight; 360,000 compounds, 0.86% hits; inhibition, % at 5 µM;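 active = at least 50% inhibition at 5 µM, scaled per plate between neutral and stimulator controls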;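 also: PAF is a Pseudomonas aeruginosa culture filtrate used as stimulus; plate controls were PAF-stimulated DMSO wells for no effect and unstimulated DMSO wells for full effect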
# HIF-2a inh: inhibitors of HIF-2a; 786-0 RCC cells HIF-2a reporter, luciferase luminescence, overnight; inhibition, % at 18.8 µM; 360,000 compounds, 0.72% hits;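 active = inhibition of the luminescence signal of 40% or more relative to plate controls, in a single-dose primary screen at 18.75 µM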
# KKLEB cytotox: counter-screen for CF NF-kB inhibitors: cytotoxicity; activity change (cytotoxicity), % at 5 µM; 360,000 compounds, 0.36% hits; KKLEB CF airway cells viability, ATPlite luminescence, overnight; active compounds read low; cells stimulated with P. aeruginosa culture filtrate;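 active = corrected activity change at or below -50% at 5 µM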
# Peg3 prom inh: Peg3 promoter activity inhibition. 360,000 compounds, 1.7% hits. HeLa PEG-Prom luciferase reporter, luminescence, overnight. inhibition, % at 20 µM;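 active = inhibition of at least 50% at 20 µM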
# ABHD5 PLIN5 conf: ABHD5-PLIN5 interaction inhibition, confirmed; AID 651612; 2,200 compounds, 67% hits; biochemical ABHD5-PLIN5 interaction, luminescence; shares compounds with ABHD5 PLIN5 PPI; inhibition, % at 4 µM; in the data active = inhibition above about 23%;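 also: 0% = DMSO vehicle wells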
# HNF4 split-luc: active in HNF4 split-luciferase counter-screen for ABHD5-PLIN5 inhibitors. shares compounds with ABHD5 PLIN5 PPI. HNF4 dimerization, luminescence, biochemical. inhibition, % at 4 µM. 2,200 compounds, 77% hits. AID 651674;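 active = mean inhibition across replicate wells exceeding the computed hit threshold, cut at about 13% in these data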;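 also: light from luciferase halves that rejoin when HNF4 fusion proteins dimerize; 0% = DMSO only wells and the 100% control is not given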
# Target sequence (P41235 whole entry, looked up, the tested form may be a part): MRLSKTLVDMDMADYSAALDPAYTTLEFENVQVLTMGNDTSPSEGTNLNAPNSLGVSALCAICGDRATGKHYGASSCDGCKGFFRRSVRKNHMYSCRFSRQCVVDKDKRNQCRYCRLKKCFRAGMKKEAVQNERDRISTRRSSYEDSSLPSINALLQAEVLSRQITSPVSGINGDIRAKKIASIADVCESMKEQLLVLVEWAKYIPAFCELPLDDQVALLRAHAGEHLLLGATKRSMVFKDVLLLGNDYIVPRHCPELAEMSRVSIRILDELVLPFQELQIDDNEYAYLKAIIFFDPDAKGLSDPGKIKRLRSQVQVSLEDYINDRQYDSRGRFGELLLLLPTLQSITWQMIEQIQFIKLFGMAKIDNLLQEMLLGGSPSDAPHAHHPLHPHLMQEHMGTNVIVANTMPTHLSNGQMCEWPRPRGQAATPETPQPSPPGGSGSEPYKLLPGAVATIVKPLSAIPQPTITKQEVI
# Active calls of the source: *; . = no result given.
SMILES,ABHD5 PLIN5 PPI,Mdm2 MdmX PPI,CF NFkB inh,HIF-2a inh,KKLEB cytotox,Peg3 prom inh,ABHD5 PLIN5 conf,HNF4 split-luc
CN(C)CCCNC(=O)c1cccc(-c2cnc3cccnn23)c1,-4,.,-4,15,-9,9,.,.
CCOc1cc(N2CCOCC2)c(OCC)cc1NS(=O)(=O)c1ccc2c(c1)CC(=O)N2,-5,.,16,11,0,10,.,.
O=C(N1CCOCC1)C1(S(=O)(=O)c2ccccc2)CC=CC1,6,3,-18,14,12,6,.,.
CCOc1ccc(/C=N/NC(=O)c2c(-c3ccccc3)noc2C)cc1,-5,15,6,7,-3,18,.,.
Nc1ccn([C@@H]2O[C@H](CNCc3cnc(N4CCOCC4)nc3)[C@@H](O)[C@H]2O)c(=O)n1,-4,.,2,7,9,-17,.,.
Cc1csc(N=Nc2ccc(N(C)C)cc2)[n+]1[O-],29*,.,-22,5,-10,18,26*,32*
Nc1nc(Nc2ccccc2)nc2ccccc12,1,-217,-5,-143,-22,-202,.,.
CC1CCN(C(=O)c2ccc(S(=O)(=O)NCc3ccco3)cc2)CC1,24*,2,-5,12,3,7,0,7
CCOC(=O)C1CCCN(C(=O)c2cc(Nc3ccc(OC)cc3)nc3ccccc23)C1 (stereo not drawn),29*,44,-2,-12,-36,8,42*,.
CC(=O)Oc1ccc(C(=O)NCc2ccco2)cc1,2,27,-4,3,-1,0,.,.
CC(C(=O)N1CCN(Cc2ccc3c(c2)OCO3)CC1)n1cc([N+](=O)[O-])cn1 (stereo not drawn),0,29,-4,1,5,14,.,.
CCCOC(=O)CSc1nnc(-c2cc(OC)c(OC)c(OC)c2)o1,74*,30,-11,24,10,10,5,3
O=C(Oc1ccccc1/C=C\C(=O)c1cc2ccccc2o1)c1ccccc1,30*,-46,14,-159,-7,-107,99*,101*
Cn1cc(C(=O)N/N=C/C(Br)=C/c2ccccc2)ccc1=O,27*,11,-32,-44,-8,-1,8,75*
Cn1nnc(NC(=S)NC(=O)/C=C/c2ccco2)n1,24*,15,6,14,2,-29,5,5
COc1ccc(Cn2c(C)nc3c(c(=O)c4ccccc4n3C)c2=O)cc1,-1,10,-6,22,-2,2,.,.
O=C(NN1CCN(Cc2ccccc2)CC1)c1ccc(Cl)cc1,-2,20,-6,25,1,15,.,.
CC(C)(C)n1nnnc1CN(Cc1ccco1)Cc1cc2cc3c(cc2[nH]c1=O)OCO3,42*,15,-1,-6,2,9,24*,34*
COc1ccc2[nH]c(=O)c(C(c3nnnn3C(C)(C)C)N(Cc3ccco3)CC3CCCO3)cc2c1 (stereo not drawn),24*,4,6,3,0,7,28*,72*
CCOC(=O)c1c(-c2ccc(C)o2)csc1NC(=O)CSc1ncn[nH]1,44*,-35,34,16,10,11,12,52*
CC(=O)C1=C(C)NC(C)=C(C(C)=O)C1c1ccc(-c2ccccc2Cl)o1,52*,.,-17,-22,3,-1,14,38*
Cc1nc2ccc(C(=O)Nc3cccc(OCC(=O)N(C)C)c3)cn2c1N(C)CC1CCCCC1,13,.,13,-30,-22,33,.,.
Cn1c(=O)c2c(nc(NCCNC(=O)c3ccco3)n2Cc2ccc(Cl)cc2Cl)n(C)c1=O,-2,-4,-5,-3,1,12,.,.
COc1cccc(/C=C/C(=O)c2ccc(NC3=NCCCS3)cc2)c1,45*,25,42,-25,-25,28,74*,63*
CCCC1(CCC)NC(=O)N(CC(=O)Nc2ccc(Cl)c(S(=O)(=O)N3CCOCC3)c2)C1=O,-2,26,-18,14,15,5,.,.
